Activity calls are given as the source filed them. Rule for the calls: active = hit-call score of the fitted dose curve at least 0.9, where 1 is the maximum; inactive = score below 0.9.

Consider 15 compounds from PubChem BioAssay (EPA / NIEHS).

This assay is described as follows: ATG_GLI_CIS: Attagene CIS-FACTORIAL HepG2 Assay for human Zinc Finger Protein GLI1 (AID 2282945). The note with it: HepG2, Attagene cis-factorial reporter mRNA, GLI element; actives raise or lower the signal. The method, boiled down: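 Bidirectional curve fits relative to DMSO, using reporter mRNA levels from RT-PCR plus capillary electrophoresis. Cells were HepG2 transiently carrying cis-regulated reporter constructs, harvested 24 h after dosing.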
As to `Nc1ccc(Oc2ccc(N)cc2)cc1`, the compound was classed as inactive. In the case of `C1=Cc2cccc3cccc1c23`, the result was inactive. Take `Cc1ccc(N)c(N)c1`: the compound was classed as inactive. With `Nc1cc(Cl)cc(C(=O)O)c1Cl`, the outcome was inactive.

Regarding `CN(C)c1ccccc1`, the outcome was inactive.

On to `Cc1ccc(N)cc1`, for which the compound was classed as inactive.

Turning to `CCCSC(=O)N(CCC)CCC`, the compound was classed as inactive. Take `Cc1cc(N=Nc2ccccc2C)ccc1N`: the compound was called inactive. Then `O=P(OCCCl)(OCCCl)OCCCl`, with “inactive”; and `CC(C)(C)C(O)(CCc1ccc(Cl)cc1)Cn1cncn1` (stereo not given), with “inactive”. The same measure for `CCN(CC)CCO`: “inactive”; for `CCCCCOC(=O)c1ccccc1C(=O)OCCCCC`: “inactive”. Regarding `CCC[CH2][Sn]([Cl])([CH2]CCC)[CH2]CCC`, the compound was called inactive. The same measure for `c1ccc(N=Nc2ccccc2)cc1`: “inactive”. For the compound `Cc1cccc(N)c1N`, the outcome was inactive.
